Most compounds without a hit are left out; they make up all but 7.6% or so of the library.
KCNH2 3.1 inh: inhibitors of human KCNH2 3.1 potassium channel isoform | U2OS KCNH2 3.1, thallium flux FluxOr; hits give low values | activity change, % (tested at about 1.8 µM) | 0.95% of 340,000 active | AID 720553;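 active = maximum activity change below -70%; inconclusive = maximum activity change from -70% to -50%; inactive = maximum activity change above -50%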;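 note: thallium influx rate constant from kinetic fluorescence after stimulation buffer; % is set by controls: 0 for no effect and ±100 for the full control effect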
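Steps: virus added to U2OS suspension (4 h, RT, dark); medium with 10% FBS added, cells plated, 37 C overnight; FluxOr/Red40 loading buffer 45 min RT; stimulation buffer, 2 min kinetic read; rate constant normalized.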
KB-V1 cytotox: kills drug-selected multidrug resistant KB-V1 cells; Potency, µM (doses to about 46.1 µM), usual class: cytotoxic; 3.4% of 400,000 active; AID 1347076; KB-V1 MDR cells viability, CellTiter-Glo, 72 h; note: potency is the fitted concentration of half-maximal effect; % is set by controls: 0 for no effect and ±100 for the full control effect; nearly all actives have a fitted effect of over 60% in size
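In this primary screen, KB-V1 cells overexpressing P-gp are incubated with library compounds (lowest to highest concentration) for 72 h at 37 degrees C before a luminescent ATP viability read.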
KB-3-1 cytotox: KB-3-1 parental cell cytotoxicity; KB-3-1 viability, CellTiter-Glo ATP luminescence, 72 h; Potency, µM (highest dose often 46.1 µM), usual class: cytotoxic; 1.4% of 400,000 active; note: potency is the fitted concentration of half-maximal effect; % is set by controls: 0 for no effect and ±100 for the full control effect; nearly all actives have a fitted effect of over 60% in size
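Cytotoxicity in the drug-sensitive parental line KB-3-1 was scored as loss of CellTiter-Glo luminescence following 72 h incubation with compound. Values come from curve fitting of normalized concentration-response data.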
SW480 rerep: DNA re-replication induction in SW480 cells; SW480 DNA re-replication, Hoechst DNA content imaging, 48 h; Potency, µM (series often up to 46.1 µM), for the others: at the top dose re-replication activation, usual class: activators; 1.8% of 340,000 active; note: potency is the fitted concentration of half-maximal effect; % of control where 0% means no effect; nearly all actives have a fitted effect of over 55% in size
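Quantitative HTS format with DMSO vehicle controls; 48 hr drug incubation at 37 C, then 40 min Hoechst staining and scanning imager measurement at 405 nm excitation.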
MCF10A rerep: inducers of DNA re-replication in MCF 10A breast cells; Potency, µM (doses to about 46.1 µM), for inactives: at the top dose activity, positive = re-replication, usual class: activators; MCF 10A DNA re-replication, Hoechst nuclear intensity, 48 h; 2.9% of 350,000 active; AID 624296; note: potency is the fitted concentration of half-maximal effect; % of control where 0% means no effect; nearly all actives have a fitted effect of over 50% in size
KCNH2 WT inh: blocks the wildtype human KCNH2 potassium channel | U2OS, BacMam KCNH2, thallium flux FluxOr; hits give low values | activity change, % at 1.84 µM | 0.37% of 340,000 active;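 active = maximum activity change below -70%; inconclusive = maximum activity change between -70% and -50%; inactive = maximum activity change above -50%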; note: % is set by controls: 0 for no effect and ±100 for the full control effect
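U2OS cells transduced with wild-type KCNH2 virus are loaded with FluxOr dye for 45 min, and thallium flux is measured in kinetic reads before and after stimulation buffer. Rate constants are normalized to DMSO controls.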
An asterisk follows results filed as active; i = inactive; ? = inconclusive; nt = not tested or not shown. Unless noted, calls come from the whole dose curve; as a rule, active = well fitted curve in the direction sought with a large enough effect; inconclusive = small, poorly fitted or top-dose-only effect, or another doubt; inactive = no such curve, though single readings can be large; an effect the other way counts as inactive or inconclusive.

SMILES | KCNH2 3.1 inh | KB-V1 cytotox | KB-3-1 cytotox | SW480 rerep | MCF10A rerep | KCNH2 WT inh
O=S(=O)(SC1=NCCN1)c1ccccc1 | -7 | i | i | 1% | 2% | 32
CC(C)(C)c1ccc(NC(=O)NC2CCCc3ccccc32)cc1 (stereo not given) | -36 | 21µM* | ? | ? | ? | -6
CCCCN(C(=O)CC1OC(=O)c2ccccc21)c1c(N)n(CCCC)c(=O)[nH]c1=O (stereo not given) | 4 | i | i | -4% | 1% | -11
COc1cc(C(=O)Nc2ccc3nc(SCc4ccc(C)cc4)sc3c2)cc(OC)c1OC | nt | i | i | nt | nt | nt
CCOC(=O)CCCCCC(=O)Nc1ccc2c(c1)C(=O)N([C@@H](C)CO)C[C@@H](C)[C@H](CN(C)C(=O)c1ccncc1)OCCCC[C@H](C)O2 | -4 | i | i | nt | nt | -4
COc1ccc(NC(=O)c2cccc(Oc3ccccc3)c2)cn1 | -5 | ? | 8.2µM* | ? | ? | -10
O=C(O)c1c(-c2ccc(Cl)cc2)cn2ccccc12 | -1 | i | i | 18µM* | ? | 3
O=C(NCc1ccccc1)C(c1ccc(F)cc1)N(Cc1cccs1)C(=O)c1cnccn1 (stereo not given) | -8 | i | i | 3% | 3% | -1
COCCNC(=O)CSc1nc(-c2ccccc2C)nc2c1c(=O)n(C)c(=O)n2C | nt | i | i | nt | nt | nt
CCCc1nc(Nc2nc3ccccc3o2)nc(C)c1C(=O)OCC | 7 | 3.7µM* | i | 1% | 3% | 32
Cc1ccccc1N1CCN(Cc2c[nH]c3ccccc23)CC1 | -85* | i | i | 12% | ? | 21
CCOc1ccc(CNC(=O)c2cnc(SC)nc2C)cc1 | nt | i | i | nt | nt | nt
COC(=O)c1ccc(OC)c(Cn2c(=O)n(-c3ccc(C)cc3)c(=O)c3c2cnn3C)c1 | nt | i | i | nt | nt | nt
CNC(=O)CC1C(=O)N(c2ccc(OC)cc2)C(=S)N1NC(=O)c1cccc(F)c1 (stereo not given) | 9 | i | i | 2.3µM* | ? | -2
COc1ccccc1N1CCN(C(=O)c2ccc3ncsc3c2)CC1 | -1 | 12µM* | 5.2µM* | 16µM* | 21µM* | 11
Cc1ccc(NC(=O)c2cc(S(=O)(=O)N(C)C3CCCCC3)ccc2F)cc1C | nt | i | i | nt | nt | nt
Oc1ccc(C(=S)N2CCCCC2)cc1Cl | 10 | 18µM* | i | 3% | 15% | -6
COc1ccc(-c2c(C)nn(-c3ccccc3)c2N)cc1 | -1 | i | i | -4% | -2% | 14
O=c1c2ccccc2oc2cc(NCCCn3ccnc3)ccc12 | 21 | i | i | ? | 21µM* | 2
C/C(=N\NC(=S)NCc1ccccc1)c1ccccc1 | 6 | i | i | 14% | 5% | i
Nc1nc(Nc2ccccc2)nc(NCc2ccco2)c1[N+](=O)[O-] | 8 | 16µM* | i | -5% | ? | -9
O=C(NC1CCCCCCC1)C1CCN(c2nc3ccccc3o2)CC1 | 35 | 2.3µM* | 18µM* | 0% | -3% | -46
Cc1cc(N=Cc2c(O)ccc3cc(Br)ccc23)no1 | 7 | i | i | -693% | 13µM* | 1
Nc1[nH]c(C(=O)c2ccccc2)c(-c2ccc(Cl)cc2)c1C(=O)NCc1ccco1 | nt | ? | i | nt | nt | nt
CCc1ccccc1N1CN(Cc2cccnc2)CNC1=S | 31 | i | i | 4% | -1% | 4
SMILES | KCNH2 3.1 inh | KB-V1 cytotox | KB-3-1 cytotox | SW480 rerep | MCF10A rerep | KCNH2 WT inh
CCCNC(=O)C(=O)Nc1ccc2c(c1)N(S(=O)(=O)c1cccs1)CCC2 | -2 | ? | ? | 18µM* | 15µM* | -1
O=C(NN=Cc1cccc2ccccc12)C(=O)NN=Cc1cccc2ccccc12 | -2 | i | ? | ? | 2.3µM* | -8
O=C(O)c1ccccc1NN=Cc1ccccc1 | -77* | i | i | 8% | ? | 2
CCOc1ncccc1C(=O)N1CCN(c2cccc(C)c2C)CC1 | 26 | ? | 1µM* | 0.73µM* | ? | 3
CCN(C(=O)c1cccs1)c1nc(-c2ccc(OC)cc2)cs1 | -14 | i | i | ? | ? | -2
CC1CCCCN1CCNC(=O)c1ccc2c(=O)n(CCc3ccccc3)c(=O)[nH]c2c1 (stereo not given) | -30 | i | 21µM* | 21% | 15% | 0
COc1ccc(C(C[N+](=O)[O-])c2c(C)[nH]n(-c3ccccc3)c2=O)cc1 (stereo not given) | -4 | i | i | ? | 12µM* | 2
Cc1[nH]c(C)c(S(=O)(=O)Nc2ccc(OC(F)(F)F)cc2)c1C(=O)N1CCCCC1 | 5 | i | i | -16% | 16% | -21
CCOC(=O)C(=O)N1CCC(C(=O)OC)CC1 | -8 | i | i | -14% | 0% | 14
CC(C)NC(=O)COC(=O)c1ccccc1C(=O)c1ccccc1 | -6 | i | i | ? | 39% | 14
Cc1cc(C)c2ccc3c(C)c(C)nc3c2[nH]1 | -2 | 16µM* | ? | ? | 21µM* | 17
CC(OC(=O)c1snc(C(=O)NC2CCCCC2)c1N)C(=O)NC1CCCCC1 (stereo not given) | 12 | ? | i | ? | 21µM* | -2
S=C(Nc1ccc2nsnc2c1)N1CCCC1 | 5 | i | i | -10% | -10% | 1
O=C1CC2c3ccccc3C1C1C(=O)N(CCc3ccccc3)C(=O)C21 (stereo not given) | -22 | i | i | -14% | 11% | -3
O=C(C#Cc1ccccc1)c1ccc([N+](=O)[O-])cc1 | -8 | ? | 23µM* | 13µM* | ? | -14
COc1cc(C2NC(=O)NC(C)=C2C(=O)OCc2ccc(C)cc2)cc(OC)c1O (stereo not given) | -5 | i | i | 16% | 7.3µM* | -3
C=CC[C@H](CC(=O)N[C@H](CO)Cc1ccccc1)C(=O)N[C@@H](COC(=O)[C@@H](CC=C)Cc1ccc(F)cc1)Cc1c[nH]c2ccccc12 | -80* | i | i | -3% | 13% | -6
CC(C)CN(CC(C)C)S(=O)(=O)N1CCC(C(=O)NCc2ccc3c(c2)OCO3)CC1 | 10 | ? | i | -37% | -4% | nt
CN1CCCC1CCNc1ccc2c(=O)c3ccccc3oc2c1 (stereo not given) | -14 | i | i | ? | 18µM* | -2
COC(=O)[C@H](CC(C)C)NC(=O)Cn1cnc2c(SC)nc(N)nc21 | -3 | i | i | ? | -1% | 5
O=C(NCc1cccnc1)c1cc(C2CCCCN2S(=O)(=O)c2ccc(F)cc2F)on1 (stereo not given) | nt | i | i | nt | nt | nt
Cn1cc(C(=O)Nc2ccc(C#N)cc2)c2ccccc2c1=O | 20 | i | i | -1% | 1% | 0

Screens: PubChem, National Center for Advancing Translational Sciences (NCATS)
